Values without a mark were called inactive. Results filed as inconclusive are left out. Calls of active or inactive are those of the source. Unless noted, the call rests on the fitted dose curve.

Drawing on PubChem BioAssay (Tox21), this text covers Potency for seven compounds.

Test [1] in a line: Nuclear factor erythroid 2-related factor 2/antioxidant responsive element (Nrf2/ARE) small molecule agonists: qHTS cell viability counter screen in human keratinocytes (AID 1919968; active means well fitted curve in the direction sought with a large enough effect in the repeat runs; an effect the other way counts as inactive or inconclusive; further: nearly all actives have a fitted effect of over 55% in size). The essentials:
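Cells of the KeratinoSens line were plated at 1,500 per well and left for 5 h before compound transfer from DMSO stocks. After a 23 h incubation (37 C, 5% CO2), CellTiter-Fluor was added. Signal was taken as fluorescence intensity 1 h later.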
(In qHTS, concentration-response curves come from the screen itself.)

A short description of test [2]: Nuclear factor erythroid 2-related factor 2/antioxidant responsive element (Nrf2/ARE) small molecule agonists: luciferase reporter gene qHTS assay in human keratinocytes (AID 1919969). Further: nearly all actives have a fitted effect of over 35% in size. For orientation: Reporter assays use an easily measured gene product as a stand-in for the process of interest.
The target of test [3] is Gonadotropin-releasing hormone receptor (Homo sapiens) (UniProt P30968). The experiment in a line: Human gonadotropin-releasing hormone receptor (GnRHR) small molecule agonists, calcium flux assay in GnRHR-HEK293 cells (AID 1920063). Further: nearly all actives have a fitted effect of over 35% in size. The essentials: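 Compounds dissolved in DMSO are pin-transferred onto dye-loaded GnRHR-HEK293 cells, which were seeded 18 h before at 37 C/5% CO2. Calcium signal is read as fluorescence intensity at 1 s intervals for 3 min.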
Gonadotropin-releasing hormone receptor (Homo sapiens), sequence (P30968 whole entry, looked up): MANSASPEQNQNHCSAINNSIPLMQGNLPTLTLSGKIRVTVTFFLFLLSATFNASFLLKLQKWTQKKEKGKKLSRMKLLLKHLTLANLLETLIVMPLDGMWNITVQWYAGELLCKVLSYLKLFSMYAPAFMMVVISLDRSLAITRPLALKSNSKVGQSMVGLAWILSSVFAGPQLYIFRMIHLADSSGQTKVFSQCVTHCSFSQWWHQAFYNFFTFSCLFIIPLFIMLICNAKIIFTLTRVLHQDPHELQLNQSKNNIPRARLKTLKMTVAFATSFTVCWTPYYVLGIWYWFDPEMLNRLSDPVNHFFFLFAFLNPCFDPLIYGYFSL

For test [4], the target named is KiSS-1 receptor (Homo sapiens) (UniProt Q969F8). The test is described as follows: Human kisspeptin (KISS1R) small molecule agonists, calcium flux assay in KISS1R-HEK293 cells (AID 1920064; active means well fitted curve in the direction sought with a large enough effect in the repeat runs; an effect the other way counts as inactive or inconclusive). The procedure, abridged: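 Cell line: HEK293, stable human KISS1R. Dye loading 1 h at 37 C after 18 h culture. Read: kinetic fluorescence, 480/540 nm, 3 min at 1 s intervals.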
KiSS-1 receptor (Homo sapiens), sequence (Q969F8 whole entry, looked up): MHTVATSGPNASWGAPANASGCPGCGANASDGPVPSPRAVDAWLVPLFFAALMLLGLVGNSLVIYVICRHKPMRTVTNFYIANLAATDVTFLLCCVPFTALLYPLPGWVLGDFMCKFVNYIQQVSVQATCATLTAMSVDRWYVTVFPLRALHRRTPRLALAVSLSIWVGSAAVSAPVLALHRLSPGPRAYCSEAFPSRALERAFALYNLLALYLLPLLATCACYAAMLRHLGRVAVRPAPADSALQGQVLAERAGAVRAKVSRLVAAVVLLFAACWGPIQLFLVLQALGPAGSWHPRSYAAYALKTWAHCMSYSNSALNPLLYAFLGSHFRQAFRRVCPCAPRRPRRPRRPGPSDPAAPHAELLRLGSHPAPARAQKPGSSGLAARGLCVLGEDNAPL
A general note: Calcium assays in cells follow changes in intracellular calcium, usually with a dye or a luminescent sensor.

Test [5] is described as follows: G protein-coupled receptor (GPCR) small molecule agonists, calcium flux assay: HEK293 wild type cell line counter screen (AID 1920065). The procedure, abridged:
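Tox21 10K compounds, 15 concentrations each in triplicate, pin-transferred in DMSO onto dye-loaded cells; kinetic read at 480/540 nm for 3 min, 1 s intervals.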

A short description of test [6]: p53 small molecule agonists, cell-based qHTS assay with human liver microsomes (AID 1963577).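 Further: p53 response element beta-lactamase reporter cells with liver microsomes plus NADPH.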 The essentials: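 16 h, 37 C exposure of p53RE-bla cells to compounds with human liver microsomes and NADPH (0.5 mg/mL final each); detection via LiveBLAzer mixture, 2 h dark at room temperature.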
Test [7] can be described thus: p53 small molecule agonists, cell-based qHTS assay with rat liver microsomes (AID 1963578). The procedure, abridged:
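With rat liver microsomes and NADPH present (0.5 mg/mL final each), p53RE-bla cells are treated with compound for 16 h at 37 C. LiveBLAzer detection mixture is then applied for 2 h at room temperature in the dark.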

Test [8] is described as follows: p53 small molecule agonists, cell-based qHTS assay with human liver microsomes: qHTS cell viability counter screen (AID 1963579). Further: nearly all actives have a fitted effect of over 45% in size. The essentials:
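In this multiplexed counter screen, the reporter plates were subsequently treated with CellTiter-Glo so that cell viability, reflected by luminescence, could be recorded for p53RE-bla cells dosed 16 h with compounds under microsomal activation (HLM and NADPH).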

Test [9] can be described thus: p53 small molecule agonists, cell-based qHTS assay with rat liver microsomes: qHTS cell viability counter screen (AID 1963580). Further: nearly all actives have a fitted effect of over 45% in size. The essentials: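 Cytotoxicity counter screen: intracellular ATP read by CellTiter-Glo luminescence in the p53 reporter wells. HCT-116 p53RE-bla cells were treated for 16 h at 37 C alongside rat liver microsomes and NADPH, each 0.5 mg/mL final.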

A short description of test [10]: p53 small molecule agonists, cell-based qHTS assay: qHTS cell viability counter screen (AID 1963581). Further: nearly all actives have a fitted effect of over 45% in size. The essentials:
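ATP content measured by luminescence in HCT-116 p53RE-bla cells treated 16 h at 37 C, same wells as the reporter screen.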

A short description of test [11]: p53 small molecule agonists, cell-based qHTS assay (AID 1963582; active means well fitted activation curve with a large enough effect in the signal ratio in the repeat runs, not every such curve was filed as active; the % refers to the signal ratio). The procedure, abridged: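 16 h compound exposure (37 C) of p53 response element–bla cells, preceded by 5 h recovery at 37 C/5% CO2; read-out via LiveBLAzer B/G FRET substrate, 2 h RT, fluorescence intensity.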
The target in test [12] is 5-hydroxytryptamine receptor 2A (Homo sapiens) (UniProt P28223). The test is described as follows: 5-hydroxytryptamine receptor 2A (HTR2A) small molecule antagonists, cell-based qHTS assay (AID 1963586). Further: nearly all actives have a fitted effect of over 45% in size. The procedure, abridged: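 CHO cells stably expressing human HTR2A were plated for 18 h at 37 C, then loaded with calcium dye for 1 h. Compounds were preincubated 5 min at room temperature before DOI (4 nM solution) was added. Kinetic fluorescence was read for 3 min.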
5-hydroxytryptamine receptor 2A (Homo sapiens), sequence (P28223 whole entry, looked up): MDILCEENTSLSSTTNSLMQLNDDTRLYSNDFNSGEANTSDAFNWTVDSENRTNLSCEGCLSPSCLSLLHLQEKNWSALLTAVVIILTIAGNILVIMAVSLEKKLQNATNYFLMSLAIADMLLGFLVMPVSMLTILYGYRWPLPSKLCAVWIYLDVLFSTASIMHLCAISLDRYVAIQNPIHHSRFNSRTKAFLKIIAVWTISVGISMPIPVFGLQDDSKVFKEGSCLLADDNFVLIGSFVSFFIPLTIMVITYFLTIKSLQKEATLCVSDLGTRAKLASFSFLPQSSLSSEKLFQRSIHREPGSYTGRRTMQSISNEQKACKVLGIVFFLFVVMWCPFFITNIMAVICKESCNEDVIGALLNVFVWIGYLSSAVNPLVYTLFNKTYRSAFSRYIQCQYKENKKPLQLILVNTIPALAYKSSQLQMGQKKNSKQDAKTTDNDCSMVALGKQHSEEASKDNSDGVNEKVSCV

Test [13] has the same target. The experiment in a line: 5-hydroxytryptamine receptor 2A (HTR2A) small molecule agonists, cell-based qHTS assay (AID 1963587). Further: nearly all actives have a fitted effect of over 30% in size. The essentials:
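Kinetic calcium-flux fluorescence (2 min, 1 sec intervals) after compound addition in agonist mode. HTR2A-CHO cells were cultured 18 h, then dye-loaded 1 h at 37 C.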

The target of test [14] is Muscarinic acetylcholine receptor M1 (Homo sapiens) (UniProt P11229). The experiment in a line: Cholinergic receptor muscarinic 1 (CHRM1) small molecule antagonists, cell-based qHTS assay (AID 1963588). Further: nearly all actives have a fitted effect of over 40% in size. Further: potency means the concentration at half of the fitted maximal effect. The procedure, abridged: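 Compounds were tested at 15 concentrations in three independent runs. Dye-loaded CHRM1-CHO cells were exposed 5 min at room temperature before stimulation by acetylcholine added at 50nM. Intracellular calcium was read kinetically on FDSS for 3 min.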
Muscarinic acetylcholine receptor M1 (Homo sapiens), sequence (P11229 whole entry, looked up): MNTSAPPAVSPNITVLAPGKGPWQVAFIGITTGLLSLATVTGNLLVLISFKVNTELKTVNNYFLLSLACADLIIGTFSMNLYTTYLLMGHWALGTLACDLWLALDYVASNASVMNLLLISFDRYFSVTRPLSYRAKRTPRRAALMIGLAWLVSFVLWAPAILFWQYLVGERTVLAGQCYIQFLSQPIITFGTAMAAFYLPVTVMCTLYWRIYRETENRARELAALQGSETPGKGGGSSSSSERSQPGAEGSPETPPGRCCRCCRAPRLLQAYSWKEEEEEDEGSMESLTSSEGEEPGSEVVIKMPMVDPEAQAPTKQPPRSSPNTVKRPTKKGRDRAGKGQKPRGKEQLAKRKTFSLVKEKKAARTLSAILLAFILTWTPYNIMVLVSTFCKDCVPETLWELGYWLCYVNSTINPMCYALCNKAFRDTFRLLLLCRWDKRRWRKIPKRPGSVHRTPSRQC

Test [15] shares this target. The test is described as follows: Cholinergic receptor muscarinic 1 (CHRM1) small molecule agonists, cell-based qHTS assay (AID 1963589). Further: nearly all actives have a fitted effect of over 35% in size. The essentials:
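Homogeneous fluorescence calcium flux, agonist mode. Human M1-expressing CHO cells; compound dosed at 15 concentrations, three independent runs; signal sampled every 1 sec.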

The nature of test [16]: cAMP Responsive Elements (CRE) small molecule agonists, cell-based qHTS assay (AID 1963590). The procedure, abridged: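 HEK 293T cells stably bearing CRE-bla were plated at 2,000 cells per well and rested 18 h. Compounds, positive controls or DMSO were added for 3 h at 37 C. LiveBLAzer B/G substrate was then loaded for 2 h at room temperature.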
Test [17] can be described thus: cAMP Responsive Elements (CRE) small molecule antagonists, cell-based qHTS assay (AID 1963591; active means well fitted inhibition curve with a large enough effect in the signal ratio in the repeat runs, not every such curve was filed as active; the % refers to the signal ratio). The essentials:
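First, CRE-bla HEK293T cells settled 18 h at 37 C. Next, compound and 0.25 uM final NKH477 were applied for 3 h. Last, LiveBLAzer B/G substrate was loaded for 2 h at room temperature.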

The target of test [18] is Beta-2 adrenergic receptor (Homo sapiens) (UniProt P07550). The experiment in a line: Adrenergic beta2 receptor (ADRB2) small molecule antagonists, cell-based qHTS assay (AID 1963592). Further: series mostly up to about 92 µM; nearly all actives have a fitted effect of over 50% in size. The essentials:
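Assay format: CHO-ADRB2 cells, 18-20hr seeding at 37C/5% CO2, then compound plus 1nM isoproterenol agonist mix for 0.5hr RT. Homogeneous time-resolved fluorescence cAMP detection after 1hr, expressed as 665/615 nm ratio.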

Test [19] shares this target. The experiment in a line: Adrenergic beta2 receptor (ADRB2) small molecule agonists, cell-based qHTS assay (AID 1963593).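 Further: CHO cells stably overexpressing human ADRB2.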 The essentials: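 CHO cells stably over-expressing ADRB2 were plated overnight at 37C, then dosed with compounds plus a stimulation mix containing 100uM IBMX and 25uM Ro-20-1724 for 0.5hr at room temperature. cAMP was measured by HTRF competition, 1hr.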

Test [20] deals with D(2) dopamine receptor (Homo sapiens) (UniProt P14416). The test is described as follows: Dopamine D2 receptor (DRD2) small molecule agonists, cell-based qHTS assay (AID 1963594). Further: nearly all actives have a fitted effect of over 35% in size. The procedure, abridged:
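cAMP accumulation in DRD2-HEK293 cells measured by HTRF after 1 h detection; compounds added 10 min before NKH477 (200nM […]) forskolin-analogue stimulation, 30 min at room temperature, with Ro20-1724 present at 0.1 mM final.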

Beta-2 adrenergic receptor (Homo sapiens), sequence (P07550 whole entry, looked up): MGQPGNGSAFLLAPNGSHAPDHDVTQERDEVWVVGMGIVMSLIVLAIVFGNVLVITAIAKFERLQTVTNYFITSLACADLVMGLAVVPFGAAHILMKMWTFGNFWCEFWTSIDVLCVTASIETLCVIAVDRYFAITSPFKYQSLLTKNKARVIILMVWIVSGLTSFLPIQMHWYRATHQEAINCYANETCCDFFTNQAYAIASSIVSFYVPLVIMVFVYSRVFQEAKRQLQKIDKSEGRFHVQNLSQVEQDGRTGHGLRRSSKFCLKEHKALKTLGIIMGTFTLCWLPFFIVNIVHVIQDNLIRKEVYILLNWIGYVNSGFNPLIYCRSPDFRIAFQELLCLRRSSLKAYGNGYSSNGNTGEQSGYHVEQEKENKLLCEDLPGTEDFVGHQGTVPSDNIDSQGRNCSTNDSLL
D(2) dopamine receptor (Homo sapiens), sequence (P14416 whole entry, looked up): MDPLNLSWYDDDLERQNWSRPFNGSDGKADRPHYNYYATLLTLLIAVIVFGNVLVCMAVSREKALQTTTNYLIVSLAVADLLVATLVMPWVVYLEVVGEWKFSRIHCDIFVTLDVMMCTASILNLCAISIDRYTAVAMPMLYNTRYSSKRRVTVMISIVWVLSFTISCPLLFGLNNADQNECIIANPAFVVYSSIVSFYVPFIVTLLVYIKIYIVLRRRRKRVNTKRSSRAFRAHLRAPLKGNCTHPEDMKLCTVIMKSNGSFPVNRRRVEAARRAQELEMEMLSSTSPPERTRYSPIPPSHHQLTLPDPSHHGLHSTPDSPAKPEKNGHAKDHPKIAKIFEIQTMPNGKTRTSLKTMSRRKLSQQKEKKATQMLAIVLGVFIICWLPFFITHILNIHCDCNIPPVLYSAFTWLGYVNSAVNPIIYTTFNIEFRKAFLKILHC

Turning to `CC(=O)OC/C=C/c1ccccc1`, the Potency result in test [1], in test [2], in test [3], in test [4], in [5] and in test [6] was “inactive” throughout. Moreover, the Potency result in test [7], in test [8], in test [9], in test [10], in test [11] and in test [12] was “inactive” each time. Besides, the Potency entry in test [13], in test [14], in test [15], in [16], in test [17] and in test [18] was “inactive” throughout. Moreover, the Potency result in test [19] and in [20] was “inactive” in each case.

Take `CCCCCCCC(=O)N(C)C`: the Potency result in [1], in test [2], in test [3], in [4], in test [5] and in [6] was “inactive” throughout. The Potency result in [7], in test [8], in test [9], in test [10], in [11] and in [12] was “inactive” throughout. Besides, the Potency entry in test [13], in [14], in test [15], in test [16], in test [17] and in test [18] was “inactive” each time. Also, the Potency result in [19] and in test [20] was “inactive” throughout.

As to `C1=CCC2CC=CC2C1` (stereo not given), the Potency entry in test [1], in test [2], in test [3], in test [4], in test [5] and in test [6] was “inactive” each time. The Potency entry in test [7], in test [8], in test [9], in [10], in test [11] and in test [12] was “inactive” throughout. For the same compound, the Potency entry in [13], in [15], in test [16], in test [17], in [18] and in test [19] was “inactive” each time. Besides, the Potency entry in test [20] is “inactive”. In test [14], the Potency was 3.34 µM (active).

In the case of `CC1=NN(c2ccc(S(=O)(=O)O)cc2)C(=O)C1`, the Potency result in [1], in test [2], in test [3], in test [4], in test [5] and in test [6] was “inactive” throughout. For the same compound, the Potency entry in [7], in test [8], in test [9], in [10], in [11] and in test [12] was “inactive” each time. Further, the Potency entry in [13], in [14], in test [15], in [16], in test [17] and in [18] was “inactive” throughout. The Potency result in test [19] and in [20] was “inactive” in each case.

`C/C=C/c1ccc(OC)c(OC)c1`: the Potency result in test [1], in [2], in [3], in test [4], in test [5] and in test [6] was “inactive” each time. The Potency entry in [7], in [8], in test [9], in test [10], in [11] and in [12] was “inactive” in each case. In addition, the Potency entry in test [13], in [14], in test [15], in test [16], in test [17] and in [18] was “inactive” in each case. In addition, the Potency result in test [19] and in test [20] was “inactive” each time.

`C[N+](C)(CCOc1ccccc1)Cc1cccs1`: the Potency result in [1], in [2], in test [3], in test [4], in [5] and in test [6] was “inactive” in each case. Moreover, the Potency result in [7], in test [8], in test [9], in test [10], in test [11] and in test [12] was “inactive” each time. For the same compound, the Potency entry in test [13], in test [14], in [15], in [16], in [17] and in [18] was “inactive” in each case. In addition, the Potency entry in test [19] and in test [20] was “inactive” each time.

Regarding `CC(C)C(=O)OC(=O)C(C)C`, the Potency entry in test [1], in test [2], in test [3], in test [4], in test [5] and in [6] was “inactive” throughout. Besides, the Potency result in [7], in test [8], in test [9], in [10], in test [11] and in test [12] was “inactive” throughout. Moreover, the Potency result in test [13], in test [14], in test [15], in test [16], in test [17] and in [18] was “inactive” throughout. Besides, the Potency entry in test [19] and in [20] was “inactive” in each case.
